The entries come from a sample that favours hits as a whole.
TDP1 cell CPT = qHTS for Inhibitors of human tyrosyl-DNA phosphodiesterase 1 (TDP1): qHTS in cells in presence of CPT; 12% of 420,000 active; chicken DT40 Tdp1-/-;hTDP1 cells + 20 nM CPT, ATP luminescence, 48 h; Potency, µM (highest dose often 46.2 µM), most hits filed as inhibitors; also: nearly all actives have a fitted effect of over 55% in size
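Chicken DT40 Tdp1-/- cells stably complemented with human TDP1 were seeded at 400 cells/well in medium containing 20 nM camptothecin, exposed to pin-transferred compounds, and grown at 37 °C for at least 48 hr. Viability was read as ATP luminescence.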
HT1080 IDH1KD tx = qHTS for induction of synthetic lethality in tumor cells producing 2HG: qHTS for the HT-1080-IDH1KD cell line; Potency, µM (doses to about 46.1 µM), usual class: cytotoxic; HT-1080 IDH1 knockdown viability, ATP luminescence, 48 h; 2% of 360,000 active; AID 686971, 2013
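After a 2 h attachment period, IDH1KD HT-1080 cells took pin-transferred compound for 48 h at 37 °C; ATP-based luminescence after 10 min room-temperature reagent incubation reported viability.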
IL1B secr inh = qHTS for Inhibitors of Inflammasome Signaling: IL-1-beta AlphaLISA Primary Screen | THP-1 LPS/ATP IL-1B secretion, AlphaLISA, 16 h; active compounds read low | activity change, % at 57.5 µM | 4.7% of 360,000 active | AID 743279, 2014; in the data active = activity change below about -50%; inconclusive = mostly about -30% to -49%
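THP-1 cells pretreated 1 hr with compounds (up to 57.5 uM final), then stimulated with LPS (250 ng/mL final) plus ATP (1.25 mM final); secreted IL-1B measured by AlphaLISA after 16 hr, decreased signal indicating inhibition.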
HT1080NT lethal = qHTS for induction of synthetic lethality in tumor cells producing 2HG: qHTS for the HT-1080-NT fibrosarcoma cell line; HT-1080-NT fibrosarcoma viability, CellTiter-Glo ATP luminescence, 48 h; Potency, µM (doses to about 46.1 µM), actives largely listed as cytotoxic; 1.6% of 360,000 active; AID 686970, 2013;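 also: NT is the 2HG producing partner of a matched IDH1 knockdown line; nearly all actives have a fitted effect of over 55% in size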
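Compounds were tested in concentration-response format on HT-1080-NT cells for 48 hours at 37 degrees C. Cell viability came from CellTiter-Glo luminescence; curves were classified by r2, response magnitude and activity.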
12-LOX inh = Primary qHTS assay for inhibitors of human arachidonate 12S-lipoxygenase (ALOX12): Round 2 | purified 12hLO, xylenol orange hydroperoxide absorbance | Potency, µM (titrated, usually from 108 µM), most hits filed as inhibitors | 1.1% of 580,000 active
Target sequence (P18054 whole entry, looked up): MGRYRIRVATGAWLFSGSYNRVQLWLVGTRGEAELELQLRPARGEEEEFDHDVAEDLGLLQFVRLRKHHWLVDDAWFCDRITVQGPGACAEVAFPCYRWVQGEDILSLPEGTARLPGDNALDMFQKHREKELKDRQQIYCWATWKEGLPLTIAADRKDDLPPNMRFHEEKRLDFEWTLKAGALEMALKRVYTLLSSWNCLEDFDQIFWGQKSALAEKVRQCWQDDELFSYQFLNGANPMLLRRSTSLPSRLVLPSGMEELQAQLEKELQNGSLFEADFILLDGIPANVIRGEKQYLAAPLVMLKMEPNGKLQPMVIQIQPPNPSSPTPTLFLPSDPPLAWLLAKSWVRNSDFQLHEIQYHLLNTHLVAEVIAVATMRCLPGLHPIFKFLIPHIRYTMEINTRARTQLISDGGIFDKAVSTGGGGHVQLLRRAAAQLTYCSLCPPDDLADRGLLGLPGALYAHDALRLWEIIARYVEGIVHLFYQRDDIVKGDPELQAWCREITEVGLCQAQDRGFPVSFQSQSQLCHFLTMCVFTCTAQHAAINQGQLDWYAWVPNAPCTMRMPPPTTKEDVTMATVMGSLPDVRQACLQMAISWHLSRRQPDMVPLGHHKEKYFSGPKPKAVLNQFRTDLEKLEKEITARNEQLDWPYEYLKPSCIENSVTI
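Purified human 12hLO (150 nM final) in 25 mM Hepes, 0.01% Triton X-100, pH 7.0 was preincubated 15 min at room temperature with compound. Then 40 uM arachidonic acid was added, 30 min. Hydroperoxide was read by Fe-XO absorbance ratio 573/405 nm.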
TDP1 cell noCPT = qHTS for Inhibitors of human tyrosyl-DNA phosphodiesterase 1 (TDP1): qHTS in cells in absence of CPT; DT40 Tdp1-/- hTDP1 cells, no CPT, ATP luminescence, 48 h; Potency, µM (highest dose often 46.2 µM), actives largely listed as inhibitors; 15% of 420,000 active; also: nearly all actives have a fitted effect of over 55% in size
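DT40 Tdp1-/-;hTDP1 cells, no CPT (DMSO vehicle only), 400 cells/well; compounds pin-transferred; ≥48 hr, 37 °C; CellTiter-Glo 30 min RT dark, luminescence read.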
A number is an active result; 0 = inactive; ? = inconclusive; - = not tested or not shown; ! = a repeat was not active; [ ] = another dose, or the depositor's remark. Unless noted, calls follow the shape of the dose curve; as a rule, active = well fitted curve in the direction sought with a large enough effect; inconclusive = small, poorly fitted or top-dose-only effect, or another doubt; inactive = no such curve, though single readings can be large; an effect the other way counts as inactive or inconclusive.

SMILES | TDP1 cell CPT | HT1080 IDH1KD tx | IL1B secr inh | HT1080NT lethal | 12-LOX inh | TDP1 cell noCPT
Cc1cc(C)n2ncc(C(=O)NCc3ccc(Cl)cc3)c2n1 | 0 | 0 | 0 | 0 | 0 | 0
Cc1ccc(Oc2ccccc2/C=N/O)cc1 | 12µM | 0 | 0 | 0 | 0 | 21µM
O=C(NCCc1ccc(C(F)(F)F)cc1)C1CC2CCCC(C1)C2=O (stereo unspecified) | - | - | - | - | 0 | -
CCCCN1CCc2c([nH]c3c(C)cccc23)C1=O | 29µM | 0 | 0 | 0 | ? | ?
Cn1cnc2c(ncn2[C@@H]2O[C@H](CO)[C@@H](O)[C@H]2O)c1=N | 0 | - | - | - | 0 | 0
CCCc1cc(=O)[nH]c(SCC(=O)NC(=O)OCC)n1 | 0 | 0 | 0 | 0 | 0 | 0
COc1ccc(C(=O)N2CCN(C3CCC(c4ccccc4)CC3)CC2)cc1OC (stereo unspecified) | 21µM | 0 | 0 | 0 | 0 | 15µM
COc1cnc(-c2ccccn2)[nH]c1=O | 0 | 0 | 0 | 0 | 0 | 0
CCCCNC(=O)c1nc(C2CCN(S(=O)(=O)c3c(F)cccc3F)CC2)oc1-c1cccc(C(F)(F)F)c1 | 0 | 0 | 0 | 0 | 0 | 0
CCN(CC)c1ccc(NC(=O)c2cccc(OC)c2)c(C)c1 | 29.1µM | ? | 0 | ? | 0 | ?
CCc1[nH]nc2c1C(C(C)C)C(C#N)=C(N)O2 (stereo unspecified) | ? | 0 | -83.5 | 0 | 0 | ?
COc1ccc2c(c1)[C@H]1[C@H](CO2)[C@H](c2ccccc2)[C@]2(C)C(=O)Nc3ccccc3C(=O)N12 | ? | ? | ? | ? | 0 | ?
CCCn1c(SCC(=O)N2CC(=O)Nc3ccccc32)nc2ccccc21 | 0 | 0 | 0 | 0 | 0 | ?
COc1ccc(CNCC(O)COc2ccc(C(C)(C)c3ccccc3)cc2)cc1 (stereo unspecified) | ? | 16µM | -100 | 21µM | ? | ?
CCN1CCSc2ccc(C(=O)NCc3cccc(F)c3)cc21 | ? | 0 | 0 | 0 | 0 | 18µM
CC1CC(C)CN(C(=O)CNC(=O)c2sc3ccccc3c2Cl)C1 (stereo unspecified) | ? | 0 | -57 | 0 | 0 | 23µM
CNC(=O)c1cc(S(=O)(=O)N[C@@H]2COCC[C@H]2O)ccc1OC | - | - | - | - | 0 | -
O=C(CSc1cccc[n+]1[O-])Nc1cccc(S(=O)(=O)NC2=NCCCCC2)c1 | 0 | 0 | 0 | 0 | ? | 0
Clc1ccc(-c2csc(Nc3ccccc3)[n+]2Cc2ccco2)c(Cl)c1 | ? | ? | 0 | 0 | ? | 23µM
CCOC(=O)C1=C(C)NC(=O)NC1c1c(OC)ccc2ccccc12 (stereo unspecified) | 0 | 0 | 0 | 0 | 0 | 0
COc1cc(C(=O)CCN2CCC(c3ccccc3)C2)cc(OC)c1OC (stereo unspecified) | 4.61µM | 0 | -104.8 | 0 | 0 | 5.8µM
CNC[C@H]1Oc2ccc(NC(=O)Cc3cn(C)c4ccccc34)cc2CC(=O)N([C@@H](C)CO)C[C@H]1C | 0 | 0 | 0 | 0 | 0 | 0
COc1ccc(NC(=S)NC(NC(=O)/C=C/c2ccccc2)C(Cl)(Cl)Cl)cc1 (stereo unspecified) | ? | ? | 0 | ? | 0 | 18.4µM
CCc1nnc(SCC(=O)Nc2ccccc2Cl)nc1CC | 16µM! | 0 | 0 | 0 | ? | ?
COC(=O)/C(=C\Nc1ccc(Cl)cc1Cl)NC(=O)c1ccc(Cl)cc1Cl | 20.6µM | ? | ? | ? | 0 | ?
SMILES | TDP1 cell CPT | HT1080 IDH1KD tx | IL1B secr inh | HT1080NT lethal | 12-LOX inh | TDP1 cell noCPT
CC1(Cc2ccc(Cl)cc2)C(=O)Nc2c(Cl)cccc21 (stereo unspecified) | 0 | 0 | 0 | ? | - | ?
O=C(NCCc1ccc(Cl)cc1)c1ccc(CS(=O)(=O)c2ccc(Cl)cc2)o1 | 16.4µM | - | - | - | 0 | ?
COc1ccc(NC(=O)c2ccc3c(=O)n(CC4CCCO4)c(=S)[nH]c3c2)c(OC)c1 (stereo unspecified) | ? | 0 | 0 | 0 | 0 | 13µM
COC(=O)c1c(C)[nH]c(C(=O)CSc2nncn2C)c1C | - | - | - | - | 0 | -
C#CCN(C[C@@H]1[C@@H](OC(=O)NCCCCCC)[C@@H](OC(=O)NCCCCCC)Cn2c(=O)ccc(=O)n21)S(=O)(=O)c1ccc(C)cc1 | 4.6µM | 4.1µM | -107 | 4.6µM | ? | 3.3µM
O=C(Nc1ccc(F)cc1F)C12CC3CC(CC(Br)(C3)C1)C2 | - | - | - | - | 0 | -
COc1ccccc1C(=O)Nc1c(C(=O)N2CCN(c3ccccc3F)CC2)oc2ccccc12 | 16µM | - | - | - | 0 | 16µM
O=C(c1ccccc1)N1CCN(c2nc3ccc([N+](=O)[O-])cc3s2)CC1 | 6.5µM | 0 | 0 | 0 | 0 | 5.2µM
CCC1CCCCN1CCCNC(=O)c1ccc2c(c1)N(Cc1cccc(C)c1)C(=O)c1ccccc1S2(=O)=O (stereo unspecified) | 16µM | - | - | - | 0 | ?
O=C(c1cccc(OC2CCN(Cc3ccc(F)cc3Cl)CC2)c1)N1CCCC1 | 21µM | 0 | 0 | 0 | 0 | ?
O=C(Nc1c(C(=O)Nc2cccc(C(F)(F)F)c2)oc2ccccc12)c1cc(=O)c2ccccc2o1 | 4.1µM | - | - | - | 0 | ?
O=C(Nc1ccc2c(c1)OCCCO2)c1ccccc1SCc1cccs1 | - | - | - | - | 16µM | -
CCOc1ccc2nc(N/C(N)=N/C(=S)Nc3ccc(C)c(C)c3)nc(C)c2c1 | 0 | 0 | 0 | 0 | 45µM | 0
C1CN[C@H](CN2CCCC2)C1 | - | - | - | - | 0 | -
COc1ccc(NC(=O)C(c2ccc(OC)cc2)n2c(=O)c(-c3ccco3)nc3ccccc32)cc1 (stereo unspecified) | ? | 0 | 0 | 0 | ? | ?
CCN(CC)S(=O)(=O)c1ccc2c(c1)nc(CN(C)C(=O)Nc1ccc(C)c(F)c1)n2C | ? | - | - | - | 0 | ?
COc1ccc(CN(C)Cc2csc(C)n2)cc1CN1CCCC1 | - | - | - | - | 0 | -
CCOc1ccc(N(Cc2ccccc2)C(=O)c2nc(SC)ncc2Cl)cc1 | 13µM | - | - | - | ? | 6.5µM
Cc1nc(Nc2ccncc2)c2oc3ccccc3c2n1 | 10µM | 13µM | -93 | 0[9.24 µM] | 0 | 12µM
COc1cccc(N2C(=O)NC(=NC3CCCCC3)C23CCCN([S+](=O)([O-])c2ccccc2)C3)c1 (stereo unspecified) | - | - | - | - | 0[6.33 µM] | -
Cc1ccc(C(=O)CSc2nnc3ccc4ccccc4n23)cc1 | ? | - | - | - | 0 | 16µM
Cc1noc(C)c1-c1ccc(C(=O)NCCN2CCOCC2)c2occc12 | ? | 0 | 0 | 0 | 0 | 29.1µM

Screening results (PubChem BioAssay)
